T cruzi growth-1: T. cruzi intracellular proliferation inhibitors, primary screen, cell-based, beta-gal Tulahuen parasites, NIH3T3 host, luminescence | T. cruzi beta-gal in NIH3T3, GalScreen luminescence, 90 h | inhibition, % at 8.34 µM | 77,000 compounds, 5.9% hits;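 active = mean inhibition above about 93%, with at least 55% of replicates each passing it, limit read from the data, passing the limit was not always enough; inconclusive = only one of those two conditions holds; inactive = neither condition holds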
Pf Dd2 growth: P. falciparum Dd2 growth inhibitors, primary screen, SYBR Green fluorescence, single dose replicates; 94,000 compounds, 2.3% hits; activity change, % at 10 µM; 72 h; hits give low values; in the data active = activity change below about -80%; inconclusive = no clear call, values can overlap the other calls
C diff HTS: C. difficile growth inhibitors, primary screen, HTS; growth activity, negative = inhibition, % at 16 µg/mL (by protocol); Clostridium difficile clinical isolate growth, OD600, 24 h; hits give low values; 86,000 compounds, 0.25% hits;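 active = mean growth activity at or below -80% and every replicate also at or below -80%; inconclusive = mean at or below -80% but some replicate above -80%; inactive = mean growth activity above -80%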;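 note: 0% = DMSO wells and -100% = levofloxacin 16 µg/mL wells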
T cruzi growth-2: T. cruzi intracellular proliferation inhibitors, confirmation, cell-based, NIH3T3 host, beta-gal parasite, luminescence, cherry-pick; shares compounds with T cruzi growth-1; T. cruzi beta-gal in NIH3T3, GalScreen luminescence, 90 h; inhibition, % at 8.35 µM; 5,600 compounds, 72% hits;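 active = mean replicate inhibition above about 95% and at least 55% of replicates individually reaching it, limit read from the data; inconclusive = only one of the two criteria is met; inactive = neither criterion is met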
T cruzi growth-3: inhibitors of intracellular T. cruzi replication, confirmation, NIH3T3 host cells, beta-gal parasites, cherry-pick, set 2 | shares compounds with T cruzi growth-1 | T. cruzi beta-gal in NIH3T3, GalScreen luminescence, 90 h | inhibition, % at 2.09 µM | 5,600 compounds, 21% hits;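 active = mean inhibition above about 95%, with at least 55% of replicates also reaching it, limit read from the data; inconclusive = meets just one of the two conditions; inactive = meets neither condition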;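 note: plate controls were neutral control median for no effect and positive control median for full effect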
3T3 cytotox: cytotoxicity in mouse NIH/3T3 fibroblasts, confirmation, cytotoxicity control for T. cruzi proliferation inhibitor project, cell-based, cherry-pick, single point; shares compounds with T cruzi growth-1; NIH/3T3 viability, CellTiter-Glo ATP luminescence, 90 h; cytotoxicity (signal decrease), % at 8.35 µM; 5,600 compounds, 14% hits; AID 651742, 2012;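 active = mean signal decrease across replicates above about 35% based on untreated-well scatter, with enough replicates individually passing, limit read from the data; inconclusive = no rule stated though some were filed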;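 note: 0% = median of neutral control wells and 100% = median of positive control wells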
NIH3T3 tox 2: NIH/3T3 fibroblast cytotoxicity, confirmation, cytotoxicity control, cell-based, cherry-pick, single point, set 2. shares compounds with T cruzi growth-1. NIH/3T3 viability, CellTiter-Glo ATP luminescence, 90 h. inhibition, % at 24.9 µM. 5,600 compounds, 56% hits;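 active = mean loss of cell viability signal at or above a set limit, and enough replicates individually reaching it; inconclusive = meets only the mean limit or only the replicate share; inactive = meets neither condition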;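 note: 0% = median of neutral control wells and 100% = median of positive control wells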
* hit, by the source's call; ? = inconclusive; · = no result given. Hits are enriched below; roughly 6.7% of the tested compounds scored in any of these assays.

SMILES	T cruzi growth-1	Pf Dd2 growth	C diff HTS	T cruzi growth-2	T cruzi growth-3	3T3 cytotox	NIH3T3 tox 2
C[C@H](CO)N1C[C@H](C)[C@@H](CN(C)Cc2ccc(C(=O)Nc3ccccc3N)cc2)Oc2c(cccc2N(C)C)C1=O	?	-75.1	-4.6	101.5*	13.3	9.7	33.0*
C[C@@H]1CCCCO[C@H](CN(C)Cc2ccncc2)[C@H](C)CN([C@@H](C)CO)C(=O)c2cc(NC(=O)c3ccccc3)ccc2O1	11.8	-31.5	-3.5	·	·	·	·
CN(C)CCCNC(=O)C[C@@H]1CC[C@H]2[C@@H](COC[C@H](O)CN2CC2CCCCC2)O1	·	0.5	-5.7	·	·	·	·
Cc1ccc(S(=O)(=O)N[C@H]2CC[C@H](CCn3cc(-c4cccc(F)c4)nn3)O[C@H]2CO)cc1	-39.0	18.9	2.9	·	·	·	·
C[C@H](CO)N1C[C@H](C)[C@H](CN(C)Cc2ccc3c(c2)OCO3)Oc2ccc(NS(=O)(=O)c3cn(C)cn3)cc2CC1=O	-26.4	19.9	-2.5	·	·	·	·
C[C@H]1CCCCO[C@@H](CN(C)C(=O)Nc2cccc3ccccc23)[C@@H](C)CN([C@@H](C)CO)C(=O)c2cc(NS(=O)(=O)c3ccc(F)cc3)ccc2O1	108.6*	-77.8	-5.8	107.2*	70.0	-16.1	-0.1
O=C(Nc1ccccc1F)N1CCCCN2[C@H](CO)[C@@H](c3ccc(C#Cc4cccnc4)cc3)[C@@H]2C1	99.2*	-25.7	30.5	108.0*	90.0	21.1	55.3*
COc1ccc(NC(=O)N(C)C[C@H]2Oc3ccc(NS(=O)(=O)c4ccc(F)cc4)cc3CC(=O)N([C@H](C)CO)C[C@@H]2C)cc1	27.0	10.5	1.1	·	·	·	·
CCCC#Cc1ccc2c(c1)O[C@@H](CN(C)C(=O)CN(C)C)[C@@H](C)CN([C@@H](C)CO)S2(=O)=O	·	-23.2	-2.5	·	·	·	·
CCCNC(=O)N(C)C[C@H]1Oc2cc(-c3cncnc3)ccc2S(=O)(=O)N([C@H](C)CO)C[C@@H]1C	·	20.7	-2.0	·	·	·	·
C/C=C/c1ccc2c(c1)O[C@@H](CN(C)Cc1cncnc1)[C@@H](C)CN([C@@H](C)CO)S2(=O)=O	·	7.3	-2.3	·	·	·	·
CC(C)NC(=O)N(C)C[C@H]1Oc2c(NC(=O)Nc3ccc4c(c3)OCO4)cccc2C(=O)N([C@@H](C)CO)C[C@H]1C	-5.7	-28.1	-3.6	·	·	·	·
O=S(=O)(Cc1ccccc1)N1CCCCN2[C@@H](CO)[C@H](c3ccc(-c4cncnc4)cc3)[C@@H]2C1	84.9	-18.4	-1.9	·	·	·	·
CO[C@H]1CC[C@H]2CCN(C)C(=O)[C@H](C)[C@H](OC)CN(C)C(=O)c3cc(C#N)ccc3OC[C@@H]1O2	19.1	15.9	·	·	·	·	·
COc1ccccc1-c1ccc([C@@H]2[C@@H](C#N)N(C(=O)C3CC3)[C@@H]2CO)cc1	104.1*	20.6	2.1	37.1	-10.8	-8.1	12.0
C/C=C/c1ccc2c(c1)O[C@H](CN(C)Cc1ccccc1)[C@@H](C)CN([C@@H](C)CO)S2(=O)=O	116.5*	-1.7	7.7	100.5*	103.6*	14.1	103.9*
Cn1cnc(CCNC(=O)[C@@H]2[C@@H](CO)[C@@H]3Cn4c(cccc4=O)[C@@H]3N2C(=O)Nc2ccccc2)c1	21.8	·	-0.9	·	·	·	·
CNC[C@H]1OCCCC[C@H](C)Oc2ccc(NC(=O)NC(C)C)cc2C(=O)N([C@H](C)CO)C[C@@H]1C	69.3	32.2	16.1	·	·	·	·
C[C@H]1CN([C@@H](C)CO)C(=O)Cc2cc(NC(=O)Cc3ccccc3)ccc2O[C@H]1CN(C)Cc1ccc(-c2ccccc2)cc1	57.0	-9.2	9.4	·	·	·	·
C[C@@H]1CCCCO[C@@H](CN(C)C(=O)Nc2ccc(C(F)(F)F)cc2)[C@@H](C)CN([C@H](C)CO)C(=O)c2cc(NC(=O)c3ccccc3)ccc2O1	71.0	-73.0	-1.4	·	·	·	·
O=C(C[C@@H]1C[C@H]2c3cc(NC(=O)c4ccc5c(c4)OCO5)ccc3O[C@H]2[C@@H](CO)O1)NCc1ccc(Oc2ccccc2)cc1	120.2*	4.4	-2.8	74.8	5.5	44.7*	93.9*
COc1ccccc1S(=O)(=O)N1CC[C@@H]2[C@H]1c1cc(-c3ccccc3F)ccc1N[C@@H]2CO	102.5*	20.8	-0.6	97.0*	85.6	25.6	7.8
COc1ccc2c3c([nH]c2c1)[C@@H](CO)N(Cc1ccc(Cl)cc1)CC31CCN(Cc2ccccc2)CC1	·	-79.6	24.5	·	·	·	·
C[C@@H]1CN([C@@H](C)CO)C(=O)c2cc(NC(=O)Nc3cccc4ccccc34)ccc2O[C@@H](C)CCCCO[C@H]1CN(C)Cc1ccc2c(c1)OCO2	120.7*	-78.1	·	105.6*	91.1	26.1	105.2*
C[C@H]1CN([C@@H](C)CO)S(=O)(=O)c2ccc(C#Cc3ccc(F)cc3)cc2O[C@@H]1CN(C)S(=O)(=O)c1ccc(F)cc1	?	-49.7	-1.5	95.5*	112.7*	33.1	68.1*
SMILES	T cruzi growth-1	Pf Dd2 growth	C diff HTS	T cruzi growth-2	T cruzi growth-3	3T3 cytotox	NIH3T3 tox 2
COc1ccc(NC(=O)N(C)C[C@@H]2Oc3ccc(NS(C)(=O)=O)cc3CC(=O)N([C@H](C)CO)C[C@H]2C)cc1	15.8	3.0	-3.1	·	·	·	·
C[C@@H]1CCCCO[C@H](CN(C)C(=O)Cc2ccccc2)[C@H](C)CN([C@@H](C)CO)C(=O)c2cc(NC(=O)Nc3ccc(F)cc3)ccc2O1	99.9*	-66.3	-3.1	103.1*	10.3	-23.7	-34.0
C[C@H]1CN([C@@H](C)CO)C(=O)Cc2cc(NC(=O)Nc3ccc4c(c3)OCO4)ccc2O[C@@H]1CN(C)C(=O)NC1CCCCC1	20.2	-20.4	3.3	·	·	·	·
CCC(=O)Nc1ccc2c(c1)C(=O)N(C)[C@H]1CC[C@@H](CC(=O)NCCc3ccncc3)O[C@@H]1CO2	28.1	9.2	-5.3	·	·	·	·
C[C@H](CO)N1C[C@H](C)[C@@H](CN(C)Cc2cccc(F)c2)Oc2cc(-c3ccccc3)ccc2S1(=O)=O	106.8*	-66.6	13.4	92.2	88.2	43.4*	100.6*
Cc1noc(C)c1S(=O)(=O)Nc1ccc2c(c1)C(=O)N([C@H](C)CO)C[C@@H](C)[C@@H](CN(C)CC1CCCCC1)OCCCC[C@H](C)O2	6.1	4.6	10.0	·	·	·	·

Compound activity deposited in PubChem BioAssay by Broad Institute.
